These results are taken from PubChem BioAssay (NCATS).

Values without a mark were called inactive. Inconclusive results are not listed. The source made the active and inactive calls. Calls follow the shape of the dose curve; as a rule, active = well fitted curve in the direction sought with a large enough effect; inconclusive = small, poorly fitted or top-dose-only effect, or another doubt; inactive = no such curve, though single readings can be large; an effect the other way counts as inactive or inconclusive.

Test [1] relates to Nanoluciferase (engineered Oplophorus gracilirostris luciferase). The test is described as follows: Primary Nanoluciferase (NLuc) qHTS assay for identification of artifact compounds. (AID 1845222).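 Also: NLuc secreted into diluted conditioned medium of S16 cells; series mostly up to about 54 µM; 0% = DMSO and -100% = no enzyme.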 In short, it runs like this: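 S16 cell supernatant NLuc, 1:55; cpds qHTS; 15 min RT dark; Nano-Glo substrate 1:100, 5 min; luminescence; Hill fit of % inhibition.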
Test [2] is described as follows: Primary redox qHTS assay for identification of artifact compounds. (AID 1845223). Also: potency is read from the fitted curve at half-maximal effect.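 As to redox activity (% of DA3003): 0% = DMSO and 100% = reference compound.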 In short, it runs like this: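 Redox-cycling detection via DTT (250 uM final) oxidation coupled to Amplex Red (25 uM)/HRP (250 mU/mL) in HBSS. 15 min preincubation plus 30 min after DTT, room temperature. Ex/Em 525/598 nm; 4-parameter Hill fit against DMSO and 10 uM DA3003.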
Test [3] concerns the target Cytochrome P450 3A4 (Homo sapiens) (UniProt P08684). The test is described as follows: qHTS for inhibitors of CYP3A4 against the NCATS DSHEA and TCM libraries (AID 1919971).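 Also: % is scaled to controls: 0 for no effect and ±100 for the full control effect; inhibition lowers luminescence from luciferin made by CYP3A4.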 In short, it runs like this:
(§1)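 Substances were tested against enzyme with a pro-luciferin substrate; minus-enzyme wells served as background. After NADPH-initiated oxidation (30-45 min, RT), light was generated with P450-Glo reagent.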

Test [4] addresses Cytochrome P450 2D6 (Homo sapiens) (UniProt P10635). Briefly: qHTS for inhibitors of CYP2D6 against the NCATS DSHEA and TCM libraries (AID 1919972). Also: % is scaled to controls: 0 for no effect and ±100 for the full control effect. In short, it runs like this: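 qHTS, concentration–response format with most substances from 19.5 nM. CYP2D6 + pro-luciferin substrate, 15 min with compound, then 1x NADPH regen, 30–45 min RT dark. Glo detection 30 min, luminescence. Quinidine control.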

The target of test [5] is Cytochrome P450 2C9 (Homo sapiens) (UniProt P11712). The test is described as follows: qHTS for inhibitors of CYP2C9 against the NCATS DSHEA and TCM libraries (AID 1919973).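 Also: luminogenic pro-luciferin CYP2C9 substrate turned into luciferin with NADPH regeneration; series mostly up to about 34 µM; % is scaled to controls: 0 for no effect and ±100 for the full control effect.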 In short, it runs like this:
as §1

Test [6] has as its target Cytochrome P450 2C19 (Homo sapiens) (UniProt P33261). The test is described as follows: qHTS for inhibitors of CYP2C19 against the NCATS DSHEA and TCM libraries (AID 1919974).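 Also: luminescence from luciferin released by CYP2C19 oxidation of a pro-luciferin substrate; % is scaled to controls: 0 for no effect and ±100 for the full control effect.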 In short, it runs like this:
as §1

Test [7] in a line: KB-3-1 P-gp reporter qHTS against the NCATS DSHEA and TCM libraries (AID 1919975). Also: 0% is about no effect. From the text: Assay Development and Screening Technology Laboratory (ADST)
National Center for Advancing Translational Sciences (NCATS), Rockville, MD
National Institute of Health (NIH), Bethesda, Maryland
Dietary Supplements and Natural Products have minor oversight of their safety and efficacy. We assembled a collection of Dietary Supplements and Natural Products (DSNP) as well as Traditional Chinese Medicinal (TCM) Plant extracts, which were screened against an in vitro panel of assays, including a liver cytochrome p450 enzyme panel, CAR/PXR signaling pathways, and P-gp transporter assays, to assess their activity. This pipeline facilitated the interrogation of Natural Product-Drug Interaction (NaPDI) through prominent metabolizing pathways. In addition, we compared the activity profiles of the DSNP/TCM substances with those of an approved drug collection. […] Overall, we highlight four significant bioactivity profiles (measured by p-values) as examples of this prediction. […] To profile potential P-gp activity, a differential cell viability was measured against two cell lines: a parental KB-3-1 human cervical adenocarcinoma cell line and the drug-resistant subline KB-8-5-11 that overexpresses P-gp. […]
8; Read; Luminescence; ViewLux plate reader. […]
8. Luminescence intensity was detected using a PerkinElmer ViewLux microplate reader. […]

Test [8] addresses Cytochrome P450 1A2 (Homo sapiens) (UniProt P05177). Briefly: qHTS for inhibitors of CYPIA2 against the NCATS DSHEA and TCM libraries (AID 1919976). Also: series mostly up to about 37 µM; % is scaled to controls: 0 for no effect and ±100 for the full control effect. In short, it runs like this:
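Luminescence read-out: pro-luciferin converted to D-luciferin by CYP1A2, detected with P450-Glo reagent after 30 min RT. Enzyme plus substrate got compounds for 15 min RT; NADPH regeneration solution (final 1x) started a 30-45 min reaction, light-protected.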

Test [9] can be described thus: qHTS Counterscreen for compound interference against the NCATS DSHEA and TCM libraries (AID 1919978).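 Also: compounds preincubated with 1 µM D-luciferin or buffer before detection reagent; % of control where 0% means no effect.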 To be noted: firefly luciferase detection reagent interference, luminescence. In short, it runs like this: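 Interference check: test samples were incubated with D-luciferin (final 1 uM) or buffer only for 15 min, room temperature, in a qHTS titration up to 39.8 uM, then developed with detection reagent and read by luminescence.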

The nature of test [10]: Dual reporter qHTS for agonist of Pregnane X Receptor (hPXR) against the NCATS DSHEA and TCM libraries: Fluorescence readout (AID 1920058). Also: 0% is about no effect. In short, it runs like this:
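Fluorescence read-out for cell viability: CellTiter-Fluor, 1 h at 37 °C, Ex/Em 405/540 nm. This followed ~24 h treatment of hPXR-Luc HepG2 cells with substances in agonist mode.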

Sequence of Cytochrome P450 3A4 (Homo sapiens) (P08684 whole entry, looked up): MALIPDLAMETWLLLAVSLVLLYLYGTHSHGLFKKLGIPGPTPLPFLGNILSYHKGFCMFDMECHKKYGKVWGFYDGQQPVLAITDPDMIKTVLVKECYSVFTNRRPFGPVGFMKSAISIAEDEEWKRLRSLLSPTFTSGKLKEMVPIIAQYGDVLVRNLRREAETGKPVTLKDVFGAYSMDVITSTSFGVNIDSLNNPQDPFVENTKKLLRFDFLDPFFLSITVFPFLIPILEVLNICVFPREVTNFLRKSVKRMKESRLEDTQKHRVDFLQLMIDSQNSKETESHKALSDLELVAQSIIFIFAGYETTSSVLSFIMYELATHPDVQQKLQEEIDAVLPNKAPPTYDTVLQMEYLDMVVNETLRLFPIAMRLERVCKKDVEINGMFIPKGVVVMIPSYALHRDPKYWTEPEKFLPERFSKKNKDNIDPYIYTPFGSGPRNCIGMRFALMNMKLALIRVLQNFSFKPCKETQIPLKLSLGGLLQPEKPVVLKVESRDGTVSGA
Sequence of Cytochrome P450 2C9 (Homo sapiens) (P11712 whole entry, looked up): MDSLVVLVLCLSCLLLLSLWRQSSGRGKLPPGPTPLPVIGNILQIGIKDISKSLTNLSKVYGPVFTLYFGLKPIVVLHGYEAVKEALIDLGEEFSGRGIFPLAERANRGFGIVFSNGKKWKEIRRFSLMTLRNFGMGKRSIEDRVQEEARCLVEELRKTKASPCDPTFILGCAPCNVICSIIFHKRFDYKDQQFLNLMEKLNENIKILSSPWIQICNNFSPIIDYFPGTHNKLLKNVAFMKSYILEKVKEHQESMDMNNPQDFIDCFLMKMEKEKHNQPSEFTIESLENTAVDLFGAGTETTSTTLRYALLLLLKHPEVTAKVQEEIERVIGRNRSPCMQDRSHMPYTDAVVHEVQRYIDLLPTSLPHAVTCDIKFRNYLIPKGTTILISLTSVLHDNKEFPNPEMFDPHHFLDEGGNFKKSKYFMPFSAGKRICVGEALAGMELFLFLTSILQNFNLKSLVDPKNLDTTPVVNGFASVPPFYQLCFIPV
Sequence of Cytochrome P450 2D6 (Homo sapiens) (P10635 whole entry, looked up): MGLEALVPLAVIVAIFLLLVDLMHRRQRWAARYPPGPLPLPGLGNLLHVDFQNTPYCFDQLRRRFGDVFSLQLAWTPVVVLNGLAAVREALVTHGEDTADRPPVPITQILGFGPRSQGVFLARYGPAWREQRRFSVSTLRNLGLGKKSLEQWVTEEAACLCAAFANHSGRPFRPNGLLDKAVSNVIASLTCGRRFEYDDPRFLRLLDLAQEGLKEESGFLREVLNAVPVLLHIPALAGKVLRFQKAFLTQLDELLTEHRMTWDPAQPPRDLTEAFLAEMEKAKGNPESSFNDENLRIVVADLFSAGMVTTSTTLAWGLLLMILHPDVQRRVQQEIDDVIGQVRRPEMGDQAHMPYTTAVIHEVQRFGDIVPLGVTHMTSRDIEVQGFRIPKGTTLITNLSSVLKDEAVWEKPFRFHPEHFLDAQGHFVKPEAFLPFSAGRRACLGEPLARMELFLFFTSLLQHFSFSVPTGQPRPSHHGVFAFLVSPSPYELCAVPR
Sequence of Cytochrome P450 1A2 (Homo sapiens) (P05177 whole entry, looked up): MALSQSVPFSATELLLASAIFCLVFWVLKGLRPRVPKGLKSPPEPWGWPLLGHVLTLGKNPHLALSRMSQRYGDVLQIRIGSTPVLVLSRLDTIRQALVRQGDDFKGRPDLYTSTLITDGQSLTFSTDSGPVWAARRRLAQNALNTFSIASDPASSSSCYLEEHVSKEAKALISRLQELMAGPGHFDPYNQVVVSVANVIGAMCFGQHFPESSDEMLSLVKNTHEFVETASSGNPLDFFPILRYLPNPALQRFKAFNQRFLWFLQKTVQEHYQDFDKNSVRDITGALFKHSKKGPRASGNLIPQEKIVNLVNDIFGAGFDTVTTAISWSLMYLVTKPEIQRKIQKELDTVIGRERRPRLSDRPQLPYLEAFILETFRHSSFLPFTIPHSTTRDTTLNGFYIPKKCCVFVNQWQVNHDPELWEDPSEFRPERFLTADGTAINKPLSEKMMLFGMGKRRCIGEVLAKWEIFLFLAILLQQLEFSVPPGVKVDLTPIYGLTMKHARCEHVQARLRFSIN
Sequence of Cytochrome P450 2C19 (Homo sapiens) (P33261 whole entry, looked up): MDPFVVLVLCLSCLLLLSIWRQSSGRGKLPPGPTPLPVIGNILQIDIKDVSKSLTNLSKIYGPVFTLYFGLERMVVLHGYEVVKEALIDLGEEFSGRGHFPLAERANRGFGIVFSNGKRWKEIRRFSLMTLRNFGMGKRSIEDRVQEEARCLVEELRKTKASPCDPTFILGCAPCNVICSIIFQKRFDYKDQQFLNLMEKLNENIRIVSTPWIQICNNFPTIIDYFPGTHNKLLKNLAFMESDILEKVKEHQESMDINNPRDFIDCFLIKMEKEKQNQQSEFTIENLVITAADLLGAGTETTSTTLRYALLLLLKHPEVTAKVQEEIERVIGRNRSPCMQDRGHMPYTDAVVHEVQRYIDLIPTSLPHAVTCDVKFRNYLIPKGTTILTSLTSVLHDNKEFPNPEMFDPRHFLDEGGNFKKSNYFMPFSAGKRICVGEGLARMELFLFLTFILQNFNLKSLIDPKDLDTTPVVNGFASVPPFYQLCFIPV

For `COC(=O)Cn1nc(-c2cccc(OC)c2)c2ccccc21`, the Potency result in [1] and in test [2] was “inactive” in each case.

Turning to `COc1ccc2c(c1)N1C(=O)C[C@@]34C=CC[N@+]5([O-])CC[C@H]2[C@H](CC3)[C@@]145`, the Potency result in test [1] and in [2] was “inactive” in each case.

Turning to `CC(C)(OC1OC(CO)C(O)C(O)C1O)C1CCC(O)(CO)C2CC(=O)C(C)(O)C2C1` (configuration not stated), the Potency entry in [1] and in test [2] was “inactive” each time.

For the compound `O=C(OCc1ccccc1O[C@@H]1O[C@H](CO)[C@@H](O)[C@H](O)[C@H]1O)C1(O)C=CCCC1O` (some centres not stated), the Potency result in [1] and in test [2] was “inactive” each time.

As to `C/C=C/C=C/C=C/C(=O)O[C@@H]1[C@@H](OC)C2=C(C(=O)N(C(CCC(=O)O)C(=O)O)C2)[C@@]2(C)CCCC(C)(C)[C@H]12` (some centres not stated), the Potency result in test [1] and in test [2] was “inactive” each time.

Take `O=C(O)Cn1nnc(-c2ccc(CN(CCCCOc3ccc(CN4CCCC4)cc3)CCc3ccccc3)cc2)n1`: the Potency result in test [1] and in test [2] was “inactive” in each case.

With `Cc1oc2nc3c(c(NC(=O)CN4CCCC4=O)c2c1C)CCCC3`, the Potency entry in [1] and in test [2] was “inactive” in each case.

Turning to `CCCc1[nH]nc2c1C(c1cc(Cl)cc(Cl)c1O)C(C#N)=C(N)O2` (configuration not stated), in test [1], the Potency entry was “inactive”. The Potency in [2] was 11.9 µM (active).

Consider `O=C(OCC1=C[C@@H](O)[C@@H]2C=CO[C@@H](O[C@@H]3O[C@H](CO)[C@@H](O)[C@H](O)[C@H]3O)[C@H]12)c1ccc(O)cc1`, for which the Potency entry in test [1], in [2], in [3], in test [5], in [6] and in test [8] was “inactive” in each case. Further, the outcome in test [4], in [7] and in test [10] was inactive. Further, the max response in [9] was -1.45%.

As to `CC1=C2C[C@@]3(C)C(CCC[C@@H]3C)C(O)C2(O)OC1=O` (some centres not stated), the Potency entry in test [1] and in test [2] was “inactive” each time.

Regarding `CN(C)CC(c1ccc(O)cc1)C1(O)CCCCC1` (configuration not stated), the Potency result in test [1] and in test [2] was “inactive” throughout.

Take `C[C@@H]1[C@H]2[C@H](O[C@@H]3O[C@H](CO)[C@@H](O)[C@H](O)[C@H]3O)OC=C(C(=O)O)[C@H]2C[C@@H]1OC(=O)/C=C/c1ccc(O)cc1`: the Potency result in test [1] and in test [2] was “inactive” throughout.

Take `COc1ccnc2[nH]cc(C(=O)C(=O)N3CCN(C(=O)c4ccccc4)CC3C)c12` (configuration not stated): the Potency entry in test [1] and in test [2] was “inactive” throughout.

As to `CC(C)C[C@H](NC(=O)[C@@H]1O[C@H]1C(=O)O)C(=O)NCCCCN=C(N)N`, the Potency entry in test [1] and in [2] was “inactive” in each case.

`CC(=O)NC1CC(=O)C23C(=O)NC(Cc4c[nH]c5ccccc45)C2C(C)=C(C)C(O)C3/C=C/CC(C)/C=C(/C)C(O)C1O` (configuration not stated): the Potency entry in test [2] was “inactive”.

Consider `CC1(C(=O)O)CCCC2(C)C3CCC4CC3(CCC12)CC4(O)CO` (configuration not stated), for which the Potency result in test [1] and in [2] was “inactive” throughout.

For the compound `CCN(CCN(C)C)C(=O)CNCc1cc(C(N)=O)ccn1`, the Potency entry in test [1] and in [2] was “inactive” in each case.

On to `C=C1CC2C3(C)C(O)CC(=O)C(C)(C)C3C(O)C(OC(C)=O)C2(C)C2C(=O)OC(C)(C(=O)OC)C(=O)C12C` (configuration not stated), for which the Potency result in test [1] and in test [2] was “inactive” each time.

As to `OC[C@H]1O[C@@H](OC[C@H]2O[C@@H](OCc3ccccc3)[C@H](O)[C@@H](O)[C@@H]2O)[C@H](O)[C@@H](O)[C@@H]1O`, the Potency result in test [1] and in test [2] was “inactive” throughout.

Turning to `O=C(/C=C/c1ccc(O)c(O)c1)O[C@@H]1[C@@H](O)[C@H](OC2CCCCC2O)O[C@H](CO)[C@H]1O` (some centres not stated), the Potency entry in [1] and in [2] was “inactive” each time.

Regarding `C=C(C(=O)O)C1CC(O)C2(C)CCCC(C)(O)C2C1` (configuration not stated), the Potency entry in test [1] and in test [2] was “inactive” in each case.

For `C=C1C(=O)OC2CC(COC(=O)C(C)C)=C(C(C)CCCOC(C)=O)[C@@H](OC(C)=O)C12` (some centres not stated), the Potency result in [2] is “inactive”.

`CC(=O)OC1CCC2(C)C(CCC3(C)C2CC=C2C4CC(C)(C)CCC4(C)CCC23C)C1(C)C(=O)O` (configuration not stated): the Potency result in test [1] and in [2] was “inactive” each time.

For `CC1(C)CC[C@]2(C(=O)O)CC[C@]3(C)C(=CCC4[C@@]5(C)CC[C@H](O[C@H]6O[C@H](C(=O)O)[C@@H](O)[C@H](O[C@@H]7O[C@H](CO)[C@H](O)[C@H](O)[C@H]7O)[C@H]6O)C(C)(C)C5CC[C@]43C)[C@@H]2C1` (some centres not stated), in [2], the redox activity (% of DA3003) was 8.43% [at 11.5 µM].

For the compound `COC(=O)C1=COC(OC2OC(CO)C(O)C(O)C2O)C2C(C)CC(=O)C12O` (configuration not stated), the Potency result in [1] and in test [2] was “inactive” each time.

For the compound `OC[C@@]1(O)CO[C@H](OC[C@H]2O[C@@H](OC(CCCCc3ccc(O)cc3)CCc3ccc(O)cc3)[C@H](O[C@H]3OC[C@](O)(CO)[C@H]3O)[C@@H](O)[C@@H]2O)[C@@H]1O` (some centres not stated), the Potency result in test [1] and in test [2] was “inactive” throughout.

Regarding `O=C(Cn1c2ccccc2c2nc3n(c(=O)c21)CCS3)N1CCCC1`, in [2], the Potency entry was “inactive”.

For `COC(=O)C[C@@H]1C(C(=O)O)=CO[C@@H](O[C@@H]2O[C@H](CO)[C@@H](O)[C@H](O)[C@H]2O)/C1=C\COC(=O)/C=C/c1ccc(O)c(OC)c1`, the Potency entry in test [1] and in [2] was “inactive” in each case.

For the compound `O=C(Cc1ccccc1)OC[C@H]1O[C@H](O[C@H]2O[C@H](CO)[C@@H](O)[C@H](O)[C@H]2O)[C@H](O)[C@@H](O)[C@@H]1O`, the Potency entry in test [1] and in [2] was “inactive” each time.
